For assay [1], the target named is Nuclear respiratory factor 1 (Homo sapiens) (UniProt Q16656). In words: ATG_NRF1_CIS: Attagene CIS-FACTORIAL HepG2 Assay for human Nuclear Respiratory Factor 1 (NRF1) Orphan Gene (AID 2282987). The conditions noted are these: HepG2 NRF1 cis-element reporter, Attagene multiplex; actives raise or lower the signal. In a few lines:
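Human hepatoma HepG2 cells carrying transfected promoter-regulated reporter units were incubated with test chemicals for 24 h. Reporter transcripts were measured by RT-PCR plus capillary electrophoresis, and endpoints derived by bidirectional fitting with DMSO as baseline.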

Assay [2] is described as follows: ATG_NFI_CIS: Attagene CIS-FACTORIAL HepG2 Assay for human Nuclear Factor I (NFI) (AID 2282989). The conditions noted are these: HepG2 cis-regulatory reporter, NFI response element transcription; actives raise or lower the signal. A digest of the protocol: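 Endogenous TF activity in HepG2 cells transiently transfected with cis-element-driven multiplexed reporter units, read 24 h after dosing. Reporter mRNA quantified by RT-PCR, 6-FAM labelling, HpaI digestion and capillary electrophoresis; bidirectional fit versus DMSO.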

For assay [3], the target named is Myc proto-oncogene protein (Homo sapiens) (UniProt P01106). The assay can be described thus: ATG_Myc_CIS: Attagene CIS-FACTORIAL HepG2 Assay for human Myelocytomatosis (Myc) Proto-Oncogene Transcription Factor (AID 2282990). The conditions noted are these: HepG2, Attagene cis-reporter transcription factor activity; actives raise or lower the signal. A digest of the protocol: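 Cells of the HepG2 human liver line bear multiple cis-driven reporter transcription units. Reporter mRNA after 24 h exposure is reverse-transcribed, amplified, labelled and resolved by capillary electrophoresis, with gain- or loss-of-signal fitting relative to DMSO.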

Assay [4] in a line: ATG_NF_kB_CIS: Attagene CIS-FACTORIAL HepG2 Assay for human Nuclear Factor Kappa B (NF-kB) (AID 2282991). The conditions noted are these: HepG2 Attagene cis-factorial NF-kB reporter mRNA; actives raise or lower the signal. In a few lines:
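Multiplexed cis-reporter assay in transiently transfected HepG2. 24 h treatment; RNA isolated, RT-PCR, labelled fragments resolved by CE. DMSO baseline.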

Assay [5] is described as follows: ATG_NRF2_ARE_CIS: Attagene CIS-FACTORIAL HepG2 Assay for human Nuclear Factor Erythroid 2 Related Factor 2 (NFR2) response to Antioxidant Response Elements (ARE) (AID 2282992). The conditions noted are these: HepG2 Attagene ARE/NRF2 reporter, transcription factor activity; actives raise or lower the signal. A digest of the protocol:
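Cis-factorial assay: transfected HepG2 reporter library, 24 h dosing, mRNA readout via RT-PCR/CE; DMSO-referenced bidirectional analysis.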

In assay [6] the target is Cellular tumor antigen p53 (Homo sapiens) (UniProt P04637). In words: ATG_p53_CIS: Attagene CIS-FACTORIAL HepG2 Assay for human p53 Transcription Factor (AID 2282994). As to conditions: HepG2 p53 cis-element reporter, Attagene mRNA; actives raise or lower the signal. A digest of the protocol: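 Using HepG2 hepatoma cells carrying cis-acting multiplexed reporters, mRNA induction is detected after a 24 h exposure. Gain- and loss-of-signal responses are fitted relative to DMSO-treated cells.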

Assay [7] is described as follows: BSK_3C_TissueFactor: BioMAP Diversity Plus: 3C Assay for Tissue Factor Biomarker Activity (AID 2282997). As to conditions: BioMAP 3C HUVEC, tissue factor biomarker readout; actives raise or lower the signal. A digest of the protocol:
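Human vascular primary cells (umbilical vein endothelium) received test chemical; Tissue Factor was determined by ELISA at 24 h, and both gain and loss of signal versus DMSO were fitted.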

Assay [8] can be described thus: BSK_3C_uPAR: BioMAP Diversity Plus: 3C Assay for Urokinase-type plasminogen activator receptor (uPAR) Biomarker Activity (AID 2282998). The conditions noted are these: BioMAP 3C HUVEC, uPAR biomarker ELISA; actives raise or lower the signal. In a few lines:
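Primary human umbilical vein endothelial cells, 3C system; surface uPAR measured by ELISA 24 h after dosing. Cytotoxicity via SRB total protein in parallel cultures; bidirectional fit against DMSO.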
(An ELISA detects its analyte on a solid surface through an enzyme-linked reagent.)

A short description of assay [9]: BSK_4H_Eotaxin3: BioMAP Diversity Plus: 4H Assay for Eotaxin 3 Biomarker Activity (AID 2283000).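 On outcome: CCL26 protein level quantified by ELISA in parallel with SRB cytotoxicity check.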 As to conditions: primary human endothelial cells (HUVEC); actives raise or lower the signal. A digest of the protocol: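 Readout is Eotaxin-3 (CCL26) level by ELISA in primary human umbilical vein endothelial cells harvested 24 h after chemical exposure; activity fitted in both directions against DMSO control.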

Assay [10] concerns the target human Peroxisome Proliferator-activated Receptor delta (PPARd), PPARD (gene 5467) (UniProt Q03181). The assay can be described thus: ATG_PPARd_TRANS: Attagene TRANS-FACTORIAL HepG2 Assay for human Peroxisome Proliferator-activated Receptor delta (PPARd) (AID 2283002; active means hit-call score of the fitted dose curve at least 0.9, where 1 is the maximum). A digest of the protocol: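 Cell-based TRANS reporter: HepG2, transient MRTU transfection, 24 h exposure. Readout = reporter mRNA (RT-PCR/CE, 6-FAM). Gain-of-signal fit vs DMSO control.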

Read-out in assay [11]: Intercellular Adhesion Molecule 1 (ICAM1), ICAM1 (gene 3383)
The assay can be described thus: BSK_3C_ICAM1: BioMAP Diversity Plus: 3C Assay for Intercellular Adhesion Molecule 1 (ICAM1) Biomarker Activity (AID 2283003). The conditions noted are these: primary human endothelial cells (HUVEC); actives raise or lower the signal. A digest of the protocol:
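HUVEC primary cells stimulated under 3C conditions; ICAM1 measured by ELISA 24 h after compound dosing. Curves fitted bidirectionally against the DMSO baseline. Overt cytotoxicity checked by SRB staining of parallel cultures.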

For assay [12], the target named is human Retinoic Acid Receptor beta (RARb), RARB (gene 5915) (UniProt P10826). In words: ATG_RARb_TRANS: Attagene TRANS-FACTORIAL HepG2 Assay for human Retinoic Acid Receptor beta (AID 2283004; active means hit-call score of the fitted dose curve at least 0.9, where 1 is the maximum). In a few lines: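 Readout is reporter mRNA induction: RNA reverse-transcribed, PCR-amplified, FAM-labelled, HpaI-cut and resolved by capillary electrophoresis. Transiently transfected HepG2 cells carrying exogenous NR–Gal4 chimeras were dosed for 24 h; activity fitted upward relative to DMSO.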

In assay [13] the target is Retinoic acid receptor alpha (Homo sapiens) (UniProt P10276). The assay can be described thus: ATG_RARa_TRANS: Attagene TRANS-FACTORIAL HepG2 Assay for human Retinoic Acid Receptor alpha (RARa) (AID 2283005; active means hit-call score of the fitted dose curve at least 0.9, where 1 is the maximum). A digest of the protocol: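 Reporter transcripts, measured by RT-PCR with fluorescent labeling and capillary electrophoresis after 24 h dosing, reflect activity of an exogenous human RARa–GAL4 fusion in transiently transfected HepG2. Fitted for increase relative to DMSO.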

A short description of assay [14]: BSK_3C_Proliferation: Cell Proliferation Assessment in the BioMAP Diversity Plus: 3C Assay (AID 2283006).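 On AC50: potency may reflect either rise or fall in cell number versus DMSO.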 As to conditions: primary human endothelial cells (HUVEC). A digest of the protocol: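 Subconfluent HUVEC (3C system) cultured with chemical; relative cell number read at 48 h by sulforhodamine B total-protein staining (0.1% SRB after 10% TCA fixation, 560 nm). Bidirectional fit relative to DMSO.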

The target in assay [15] is Nuclear receptor subfamily 1 group I member 2 (Homo sapiens) (UniProt O75469). The assay can be described thus: ATG_PXR_TRANS: Attagene TRANS-FACTORIAL HepG2 Assay for human Pregnane X Receptor (PXR) (AID 2283008; active means hit-call score of the fitted dose curve at least 0.9, where 1 is the maximum). In a few lines: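 Fluorescence intensity of FAM-labelled, HpaI-digested reporter amplicons, separated by capillary electrophoresis, quantifies induction. HepG2 cells with PXR-Gal4 trans-reporter system were exposed 24 h; DMSO defines baseline.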

Assay [16] deals with human Retinoic Acid Receptor gamma (RARg), RARG (gene 5916) (UniProt P13631). In words: ATG_RARg_TRANS: Attagene TRANS-FACTORIAL HepG2 Assay for human Retinoic Acid Receptor gamma (RARg) (AID 2283009; active means hit-call score of the fitted dose curve at least 0.9, where 1 is the maximum;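 on AC50: AC50 is for reporter induction above DMSO meaning RARg activation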). A digest of the protocol:
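HepG2 transiently transfected with GAL4-UAS reporter units and chimeric NR-Gal4 constructs; 24 h compound exposure. Reporter mRNA quantified by RT-PCR, FAM labeling, HpaI digestion and capillary electrophoresis; gain-of-signal versus DMSO.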

A short description of assay [17]: ATG_Oct_MLP_CIS: Attagene CIS-FACTORIAL HepG2 Assay for human Octamer-Binding Transcription Factor (Oct) (AID 2282993). As to conditions: HepG2 Attagene cis-factorial Oct reporter, mRNA; actives raise or lower the signal. A digest of the protocol:
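HepG2 cells transiently transfected with cis-element-driven reporter transcription units (endogenous TF activity); 24 h compound exposure. Reporter mRNA quantified by RT-PCR, 6-FAM labelling, HpaI digestion and capillary electrophoresis; bidirectional fit versus DMSO baseline.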

Assay [18] in a line: BSK_3C_VCAM1: BioMAP Diversity Plus: 3C Assay for Vascular cell adhesion molecule 1 (VCAM1) Biomarker Activity (AID 2282999). As to conditions: BioMAP 3C HUVEC, VCAM1 ELISA, cytokine-stimulated; actives raise or lower the signal. A digest of the protocol: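 Endothelial cells from human umbilical vein are treated with test chemical. At 24 h, VCAM-1 is measured by ELISA, and responses in either direction are fitted relative to DMSO.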

For assay [19], the target named is Peroxisome proliferator-activated receptor gamma (Homo sapiens) (UniProt P37231). In words: ATG_PPARg_TRANS: Attagene TRANS-FACTORIAL HepG2 Assay for human Peroxisome Proliferator-activated Receptor-gamma (PPARg) (AID 2283007; active means hit-call score of the fitted dose curve at least 0.9, where 1 is the maximum). In a few lines:
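Human hepatoma HepG2, transient MRTU transfection, 24 h treatment. mRNA reporter signal by RT-PCR plus capillary electrophoresis, fluorescence detection; fitted for increase over DMSO negative control.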

Assay [20] concerns the target human Peroxisome Proliferator-activated Receptor alpha (PPARa), PPARA (gene 5465) (UniProt Q07869). The assay can be described thus: ATG_PPARa_TRANS: Attagene TRANS-FACTORIAL HepG2 Assay for human Peroxisome Proliferator-activated Receptor alpha (PPARa) (AID 2283001; active means hit-call score of the fitted dose curve at least 0.9, where 1 is the maximum;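 on AC50: potency for gain of reporter signal over DMSO so agonist or activator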). In a few lines: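 Read-out is fluorescence of reporter cDNA fragments resolved by capillary electrophoresis after RT-PCR. Human HepG2 liver cells carried transfected PPARa-Gal4 chimera and GAL4-UAS reporter units, treated 24 h; activity scored as increase over DMSO.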

The text below walks through data of PubChem BioAssay (EPA / NIEHS).

The structures appear in SMILES notation. Records with an inconclusive call do not appear. Activity calls are given as the source filed them. How the source made its calls, unless noted: active means hit-call score of the fitted dose curve at least 0.9, where 1 is the maximum; inactive means score below 0.9.

human Retinoic Acid Receptor gamma (RARg), RARG (gene 5916), sequence (P13631 whole entry, looked up, the tested form may be a part): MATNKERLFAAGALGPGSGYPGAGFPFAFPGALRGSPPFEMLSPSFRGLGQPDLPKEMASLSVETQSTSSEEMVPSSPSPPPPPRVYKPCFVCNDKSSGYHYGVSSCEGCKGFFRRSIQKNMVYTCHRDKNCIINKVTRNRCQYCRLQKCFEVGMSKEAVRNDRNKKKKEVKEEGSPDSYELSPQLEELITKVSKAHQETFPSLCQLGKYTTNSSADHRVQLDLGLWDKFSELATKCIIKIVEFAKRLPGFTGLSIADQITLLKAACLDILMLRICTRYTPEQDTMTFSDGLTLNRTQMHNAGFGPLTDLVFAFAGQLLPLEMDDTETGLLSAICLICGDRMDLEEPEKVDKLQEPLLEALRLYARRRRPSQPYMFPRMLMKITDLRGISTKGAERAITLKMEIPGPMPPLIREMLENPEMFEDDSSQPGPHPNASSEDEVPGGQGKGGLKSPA
Myc proto-oncogene protein (Homo sapiens), sequence (P01106 whole entry, looked up): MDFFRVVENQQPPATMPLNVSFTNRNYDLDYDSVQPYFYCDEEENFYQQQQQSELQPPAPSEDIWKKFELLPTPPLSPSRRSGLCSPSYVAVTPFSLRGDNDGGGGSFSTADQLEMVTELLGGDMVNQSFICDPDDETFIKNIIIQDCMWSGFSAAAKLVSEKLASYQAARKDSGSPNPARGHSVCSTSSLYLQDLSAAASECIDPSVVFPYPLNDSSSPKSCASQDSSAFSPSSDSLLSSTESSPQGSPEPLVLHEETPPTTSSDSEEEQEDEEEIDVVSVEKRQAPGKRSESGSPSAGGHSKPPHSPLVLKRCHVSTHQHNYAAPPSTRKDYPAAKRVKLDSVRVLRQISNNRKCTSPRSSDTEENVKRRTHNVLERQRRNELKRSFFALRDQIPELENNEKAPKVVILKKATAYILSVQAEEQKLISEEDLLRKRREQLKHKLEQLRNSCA
Nuclear receptor subfamily 1 group I member 2 (Homo sapiens), sequence (O75469 whole entry, looked up, the tested form may be a part): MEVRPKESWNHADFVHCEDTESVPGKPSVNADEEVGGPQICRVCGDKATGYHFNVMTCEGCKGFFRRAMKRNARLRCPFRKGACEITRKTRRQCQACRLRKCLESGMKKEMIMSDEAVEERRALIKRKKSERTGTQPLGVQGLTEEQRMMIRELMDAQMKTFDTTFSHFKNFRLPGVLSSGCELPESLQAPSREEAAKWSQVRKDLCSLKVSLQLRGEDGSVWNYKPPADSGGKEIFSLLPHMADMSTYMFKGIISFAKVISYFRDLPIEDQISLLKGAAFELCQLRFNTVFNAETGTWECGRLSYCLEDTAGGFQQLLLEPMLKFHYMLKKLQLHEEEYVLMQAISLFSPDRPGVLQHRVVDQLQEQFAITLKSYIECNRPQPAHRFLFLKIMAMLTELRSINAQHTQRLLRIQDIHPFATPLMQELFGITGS
Retinoic acid receptor alpha (Homo sapiens), sequence (P10276 whole entry, looked up, the tested form may be a part): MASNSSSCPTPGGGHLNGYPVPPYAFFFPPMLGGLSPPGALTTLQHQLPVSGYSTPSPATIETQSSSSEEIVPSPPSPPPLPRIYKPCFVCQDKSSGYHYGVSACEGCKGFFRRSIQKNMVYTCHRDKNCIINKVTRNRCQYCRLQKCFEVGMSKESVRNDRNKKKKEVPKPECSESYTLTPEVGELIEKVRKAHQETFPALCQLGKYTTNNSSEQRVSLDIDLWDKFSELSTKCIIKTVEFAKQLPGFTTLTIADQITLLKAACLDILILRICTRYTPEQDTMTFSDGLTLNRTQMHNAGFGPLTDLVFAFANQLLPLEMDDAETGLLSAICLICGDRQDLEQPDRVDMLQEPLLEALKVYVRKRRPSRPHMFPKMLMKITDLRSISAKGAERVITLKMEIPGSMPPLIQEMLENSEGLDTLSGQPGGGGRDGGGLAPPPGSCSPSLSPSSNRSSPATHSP
Nuclear respiratory factor 1 (Homo sapiens), sequence (Q16656 whole entry, looked up): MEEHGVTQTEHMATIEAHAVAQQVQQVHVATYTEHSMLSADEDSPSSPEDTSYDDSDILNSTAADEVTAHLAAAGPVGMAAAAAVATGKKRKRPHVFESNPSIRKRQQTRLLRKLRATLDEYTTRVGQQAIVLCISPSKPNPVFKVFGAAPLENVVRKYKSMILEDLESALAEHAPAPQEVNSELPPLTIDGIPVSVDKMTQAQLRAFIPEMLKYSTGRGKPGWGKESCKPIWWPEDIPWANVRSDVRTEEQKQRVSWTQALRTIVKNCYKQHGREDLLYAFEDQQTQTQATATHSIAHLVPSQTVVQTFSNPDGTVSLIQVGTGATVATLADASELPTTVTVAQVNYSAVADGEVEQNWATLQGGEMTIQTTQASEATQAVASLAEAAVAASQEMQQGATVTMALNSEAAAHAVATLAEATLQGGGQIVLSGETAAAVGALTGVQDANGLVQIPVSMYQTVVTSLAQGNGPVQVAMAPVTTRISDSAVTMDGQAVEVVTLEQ
human Retinoic Acid Receptor beta (RARb), RARB (gene 5915), sequence (P10826 whole entry, looked up, the tested form may be a part): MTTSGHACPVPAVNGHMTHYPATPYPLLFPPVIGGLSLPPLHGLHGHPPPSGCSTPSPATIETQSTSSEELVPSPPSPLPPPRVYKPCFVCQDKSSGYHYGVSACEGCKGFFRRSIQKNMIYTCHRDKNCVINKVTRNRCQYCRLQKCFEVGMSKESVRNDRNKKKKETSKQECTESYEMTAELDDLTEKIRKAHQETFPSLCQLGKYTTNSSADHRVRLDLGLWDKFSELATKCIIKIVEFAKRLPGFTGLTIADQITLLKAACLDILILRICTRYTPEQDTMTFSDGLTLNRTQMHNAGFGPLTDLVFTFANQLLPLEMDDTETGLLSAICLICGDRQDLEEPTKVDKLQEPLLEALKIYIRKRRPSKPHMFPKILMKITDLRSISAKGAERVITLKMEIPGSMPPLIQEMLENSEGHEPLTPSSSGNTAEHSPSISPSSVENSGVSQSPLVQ
Cellular tumor antigen p53 (Homo sapiens), sequence (P04637 whole entry, looked up): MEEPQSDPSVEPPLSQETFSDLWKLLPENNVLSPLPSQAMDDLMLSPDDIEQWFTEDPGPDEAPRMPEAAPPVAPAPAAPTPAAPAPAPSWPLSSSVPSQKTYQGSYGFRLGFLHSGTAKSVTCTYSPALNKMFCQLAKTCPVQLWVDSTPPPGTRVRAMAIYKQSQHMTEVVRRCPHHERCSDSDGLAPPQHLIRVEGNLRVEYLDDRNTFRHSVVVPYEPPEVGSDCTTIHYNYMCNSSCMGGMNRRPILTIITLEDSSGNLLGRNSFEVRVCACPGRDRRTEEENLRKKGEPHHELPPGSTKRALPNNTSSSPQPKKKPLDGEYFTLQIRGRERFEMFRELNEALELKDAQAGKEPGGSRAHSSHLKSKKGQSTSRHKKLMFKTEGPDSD
human Peroxisome Proliferator-activated Receptor alpha (PPARa), PPARA (gene 5465), sequence (Q07869 whole entry, looked up, the tested form may be a part): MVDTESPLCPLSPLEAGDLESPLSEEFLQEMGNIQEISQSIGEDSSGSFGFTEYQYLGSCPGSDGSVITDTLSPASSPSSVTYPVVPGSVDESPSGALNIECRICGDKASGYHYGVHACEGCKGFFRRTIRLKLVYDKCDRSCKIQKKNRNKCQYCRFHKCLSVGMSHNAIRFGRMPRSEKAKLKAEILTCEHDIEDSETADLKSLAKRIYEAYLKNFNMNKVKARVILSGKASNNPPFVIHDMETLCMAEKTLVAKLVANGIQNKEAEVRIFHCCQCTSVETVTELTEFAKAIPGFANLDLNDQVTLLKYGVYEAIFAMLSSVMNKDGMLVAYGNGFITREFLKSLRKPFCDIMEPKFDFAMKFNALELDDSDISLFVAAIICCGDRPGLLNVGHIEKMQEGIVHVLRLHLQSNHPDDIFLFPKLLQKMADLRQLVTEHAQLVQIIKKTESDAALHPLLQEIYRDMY
Peroxisome proliferator-activated receptor gamma (Homo sapiens), sequence (P37231 whole entry, looked up): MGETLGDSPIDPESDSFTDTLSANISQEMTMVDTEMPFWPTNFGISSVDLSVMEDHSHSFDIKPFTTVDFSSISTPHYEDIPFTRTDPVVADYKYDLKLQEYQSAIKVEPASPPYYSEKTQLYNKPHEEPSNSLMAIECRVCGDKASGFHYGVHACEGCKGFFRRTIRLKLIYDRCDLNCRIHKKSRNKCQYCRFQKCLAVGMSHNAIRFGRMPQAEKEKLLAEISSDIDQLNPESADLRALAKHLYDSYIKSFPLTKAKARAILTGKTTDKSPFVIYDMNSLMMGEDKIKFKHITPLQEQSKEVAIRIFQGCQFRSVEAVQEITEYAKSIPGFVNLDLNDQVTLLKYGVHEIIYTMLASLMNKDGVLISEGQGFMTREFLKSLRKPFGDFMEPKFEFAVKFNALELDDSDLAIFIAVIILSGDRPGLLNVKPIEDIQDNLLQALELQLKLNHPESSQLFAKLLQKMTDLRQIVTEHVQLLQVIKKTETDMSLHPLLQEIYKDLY
human Peroxisome Proliferator-activated Receptor delta (PPARd), PPARD (gene 5467), sequence (Q03181 whole entry, looked up): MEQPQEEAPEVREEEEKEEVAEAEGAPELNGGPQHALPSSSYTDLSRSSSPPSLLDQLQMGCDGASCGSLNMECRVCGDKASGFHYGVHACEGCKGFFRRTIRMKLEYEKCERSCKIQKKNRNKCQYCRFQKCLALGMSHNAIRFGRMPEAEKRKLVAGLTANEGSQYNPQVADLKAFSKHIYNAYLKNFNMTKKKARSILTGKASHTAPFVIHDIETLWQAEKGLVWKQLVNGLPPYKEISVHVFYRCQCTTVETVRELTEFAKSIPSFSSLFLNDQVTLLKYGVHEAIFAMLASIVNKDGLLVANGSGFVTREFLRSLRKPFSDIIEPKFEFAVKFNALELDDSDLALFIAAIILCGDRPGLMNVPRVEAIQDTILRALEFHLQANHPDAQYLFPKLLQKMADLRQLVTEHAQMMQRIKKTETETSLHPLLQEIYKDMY

On to `CCc1c(Br)c(Br)c(Br)c(Br)c1Br`, for which the compound was called inactive in [1], in assay [2], in assay [3], in assay [4], in assay [5] and in assay [6]. The compound was classed as inactive in [10], in [11], in [12], in assay [13], in assay [14] and in assay [16]. The AC50 (usually the concentration giving half of the maximal activity seen) in [7] was 4.73 µM (active); in assay [8], 20 µM (active); in assay [9] it was 20 µM (active); in assay [15] it was 7.09 µM (active).

On to `FC(F)(Br)C(F)(F)C(F)(F)C(F)(F)C(F)(F)C(F)(F)Br`, for which the result in assay [1], in assay [2], in assay [3], in [4], in [5] and in assay [17] was inactive. The compound was classed as inactive in [6], in assay [7], in [8], in assay [18], in assay [9] and in assay [10]. Further, the outcome in assay [11], in [14], in [19] and in [15] was inactive.

For the compound `CC(C)=CCCC(C)CCOC(=O)C(C)C` (configuration not stated), the result in assay [1], in assay [2], in [3], in assay [4], in assay [5] and in assay [6] was inactive. The call in assay [10], in assay [19] and in assay [15] was inactive.

On to `CCCCCCCCCCCCCCCC[N+](C)(C)Cc1ccccc1`, for which the call in [1], in assay [2], in assay [4], in assay [5], in assay [17] and in [12] was inactive. The compound was called inactive in [13] and in assay [15]. The AC50 in [3] was 25.1 µM (active); in assay [7], 20 µM (active); in assay [8], 20 µM (active); in assay [9] it was 6.55 µM (active); in assay [20], 45 µM (active); in assay [11], 2.35 µM (active). Besides, the AC50 in [14] is 0.604 µM (active); in [19] it was 60.2 µM (active); in assay [16], 49.9 µM (active).

As to `O=C(O)C(F)(OC(F)(F)C(F)(OC(F)(F)C(F)(OC(F)(F)C(F)(F)C(F)(F)F)C(F)(F)F)C(F)(F)F)C(F)(F)F` (configuration not stated), the outcome in assay [1], in assay [2], in [3], in [4], in assay [5] and in [17] was inactive. In addition, the result in assay [7], in [8], in assay [18], in assay [9], in assay [10] and in assay [11] was inactive. Besides, the call in assay [12], in assay [13], in assay [14], in assay [19], in [15] and in assay [16] was inactive.

Take `C=C(C)C(=O)OCC(F)(F)C(F)(F)C(F)(F)F`: the compound was classed as inactive in assay [1], in assay [2], in assay [3], in assay [4], in assay [5] and in [17]. In addition, the result in assay [6], in assay [7], in assay [8], in assay [9], in assay [10] and in assay [11] was inactive. The call in assay [12], in [13], in assay [14], in [19] and in assay [15] was inactive.

Consider `CCCCCCS`, for which the compound was called inactive in assay [1], in assay [2], in assay [3], in [4], in assay [5] and in assay [17]. The outcome in assay [6], in assay [10], in assay [13], in assay [19], in [15] and in assay [16] was inactive.

On to `C=CC(F)(F)C(F)(F)C(F)(F)C(F)(F)C(F)(F)C(F)(F)C(F)(F)C(F)(F)F`, for which the compound was classed as inactive in [1], in assay [2], in [3], in assay [4], in assay [5] and in assay [17]. In addition, the result in assay [6], in assay [7], in assay [8], in assay [9], in assay [20] and in assay [10] was inactive. Moreover, the result in [11], in assay [13], in assay [14], in assay [19] and in [16] was inactive.
